The values below come from PubChem BioAssay.

Test [1] in a line: small molecules captured by biotinylated probe aFSTL3 – biochemical, small-molecule microarray, fluorescence 635/667, stem cell growth factor project, primary screen (AID 1064).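 Also: measures binding of the biotinylated anti-FSTL3 antibody to printed compounds.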 Particulars: higher = more signal.
Test [2] is described as follows: binders from COS7 lysate, DM2A8 probe, primary screen, torsin A project, cell lysate, small-molecule microarray, fluorescence 635/667 (AID 1065). Particulars: higher = more signal, COS7 lysate expressing mutant human TOR1A.
The nature of test [3]: small molecules captured by biotinylated probe aFGF2 – biochemical, small-molecule microarray, fluorescence 635/667, stem cell growth factor project, primary screen (AID 1067).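 Also: measures binding of biotinylated aFGF2 protein to printed compounds on slides; z-score merges feature fluorescence and signal-to-noise across triplicate slides.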 To be noted: higher = more signal.
Test [4] is described as follows: small molecules captured by biotinylated probe aFGF10 – biochemical, small-molecule microarray, fluorescence 635/667, stem cell growth factor project, primary screen (AID 1071).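 Also: score merges 667 nm spot intensity and signal to noise from triplicate slides.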 Particulars: higher = more signal.
Test [5] has as its target Neurogenic locus notch homolog protein 2 (Homo sapiens) (UniProt Q04721). Nature of the test: small molecules binding Notch2 protein – biochemical, small-molecule microarray, 635 nm fluorescence, stem cell growth factors, primary screen (AID 1073). Particulars: higher = more signal.
The target of test [6] is Pro-neuregulin-1, membrane-bound isoform (Homo sapiens) (UniProt Q02297). In words: small molecules binding neuregulin-1 protein – biochemical, small-molecule microarray, fluorescence 635/667, psychiatric disease protein project, primary screen (AID 1075).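 Also: score combines 667 nm spot fluorescence with signal to noise.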 Particulars: NRG1 binding, 635 nm fluorescence, higher = more signal.
Test [7] concerns Neuregulin-1 EGF-like domain. Nature of the test: small molecules binding NRG1 EGF domain – biochemical, small-molecule microarray, 635 nm fluorescence, primary screen (AID 1081).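 Also: binding of the protein to compounds printed on small-molecule microarray slides.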 Particulars: higher = more signal.
A short description of test [8]: FRG1 expression reporter modulators in myotubes – cell-based, C2C12 myotubes, firefly/Renilla luciferase, luminescence, FRG1 inhibition for FSHD, primary screen (AID 1084). Particulars: FRG1 promoter luciferase, higher = more signal, called active from +8 up or from −8 down.
Test [9] can be described thus: small molecules captured by biotinylated probe aFST – biochemical, small-molecule microarray, fluorescence 635/667, stem cell growth factor project, primary screen (AID 1086).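 Also: score merges 667 nm fluorescence with signal-to-noise of each printed compound spot.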 To be noted: higher = more signal.
Test [10] can be described thus: binders of probe aHhip on microarray, primary screen, stem cell growth factor project, biochemical, small-molecule microarray, fluorescence 635/667 (AID 1087).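 Also: score merges spot fluorescence at 667nm with spot signal to noise ratio.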 Particulars: higher = more signal.
The subject of test [11] is PRMT1 (protein arginine N-methyltransferase 1). In words: small molecules binding arginine methyltransferase PRMT1 – biochemical, small-molecule microarray, 635 nm fluorescence, primary screen (AID 1088).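 Also: binding of Prmt1 protein to compounds spotted on small-molecule microarray slides.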 Particulars: higher = more signal.
Test [12] in a line: growth effects on S. cerevisiae YJM789 – YJM789 clinical isolate, OD600, 24 h, basal, primary screen (AID 1089).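 Also: growth of clinical yeast isolate S. cerevisiae YJM 789 seeded 1000 cells per well; test concentration not given here.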 To be noted: higher = more signal, called active from +8 up or from −8 down.
Test [13] can be described thus: S. pombe growth modifiers, basal conditions – strain 972, OD600, 24 h, no modulator, primary screen (AID 1090).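 Also: basal condition with compound alone and no growth modifier present; test concentration not given here.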 To be noted: S. pombe 972 growth, higher = more signal, called active from +8 up or from −8 down.
Test [14] is described as follows: budding yeast growth modifiers under rapamycin – strain BY4716, OD600, 96 h, primary screen (AID 1091). Also: test concentration not given here. Particulars: S. cerevisiae BY4716 + rapamycin, higher = more signal, called active from +8 up or from −8 down.
Test [15] has as its target Torsin-1A-interacting protein 2 (Homo sapiens) (UniProt Q8NFQ8). In words: small molecules binding lysate-expressed LULL1 – cell lysate, human LULL1 lysate, 635/667 nm fluorescence, primary screen (AID 1092).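 Also: score merges per-feature 667 nm fluorescence with signal-to-noise.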 Particulars: small-molecule microarray, hLULL1 lysate binding, 635 nm fluorescence; higher = more signal.
The nature of test [16]: optical density change of DRC41 E. coli – strain DRC41, OD650, 24 h, E. coli filamentation project, primary screen (AID 1093).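 Also: MC1000 strain lacking acrAB efflux and sulA so SOS filamentation is blocked; test concentration not given here.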 Particulars: E. coli DRC41 growth, higher = more signal, called active from +8 up or from −8 down.
The nature of test [17]: probe aLefty2 binding to arrayed compounds – biochemical, biotinylated probe, 635/667 nm fluorescence, primary screen (AID 1094).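 Also: score merges spot fluorescence near 667 nm with spot signal-to-noise ratio.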 Particulars: small-molecule microarray, higher = more signal.
Test [18] has as its system Noggin (protein binding on small-molecule microarray). In words: small molecules binding Noggin protein – biochemical, 635/667 nm fluorescence, primary screen (AID 1095).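 Also: score merges 667 nm feature fluorescence with signal to noise over triplicate slides.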 To be noted: 635 nm fluorescence, higher = more signal.
Test [19] concerns the target Neurogenic locus notch homolog protein 3 (Homo sapiens) (UniProt Q9UM47). Nature of the test: small molecules binding NOTCH3 protein – biochemical, 635/667 nm fluorescence, primary screen (AID 1096). Particulars: small-molecule microarray, 635 nm fluorescence, higher = more signal.
Test [20] in a line: probe aEGFR binding to arrayed compounds – biochemical, biotinylated probe, 635/667 nm fluorescence, primary screen (AID 1097).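 Also: probe is a biotinylated anti-EGFR antibody binding compounds printed on slides; score combines fluorescence near 667 nm and signal to noise of each spot.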 Particulars: small-molecule microarray, higher = more signal.

The source made the active and inactive calls.

Neurogenic locus notch homolog protein 3 (Homo sapiens), sequence (Q9UM47 whole entry, looked up): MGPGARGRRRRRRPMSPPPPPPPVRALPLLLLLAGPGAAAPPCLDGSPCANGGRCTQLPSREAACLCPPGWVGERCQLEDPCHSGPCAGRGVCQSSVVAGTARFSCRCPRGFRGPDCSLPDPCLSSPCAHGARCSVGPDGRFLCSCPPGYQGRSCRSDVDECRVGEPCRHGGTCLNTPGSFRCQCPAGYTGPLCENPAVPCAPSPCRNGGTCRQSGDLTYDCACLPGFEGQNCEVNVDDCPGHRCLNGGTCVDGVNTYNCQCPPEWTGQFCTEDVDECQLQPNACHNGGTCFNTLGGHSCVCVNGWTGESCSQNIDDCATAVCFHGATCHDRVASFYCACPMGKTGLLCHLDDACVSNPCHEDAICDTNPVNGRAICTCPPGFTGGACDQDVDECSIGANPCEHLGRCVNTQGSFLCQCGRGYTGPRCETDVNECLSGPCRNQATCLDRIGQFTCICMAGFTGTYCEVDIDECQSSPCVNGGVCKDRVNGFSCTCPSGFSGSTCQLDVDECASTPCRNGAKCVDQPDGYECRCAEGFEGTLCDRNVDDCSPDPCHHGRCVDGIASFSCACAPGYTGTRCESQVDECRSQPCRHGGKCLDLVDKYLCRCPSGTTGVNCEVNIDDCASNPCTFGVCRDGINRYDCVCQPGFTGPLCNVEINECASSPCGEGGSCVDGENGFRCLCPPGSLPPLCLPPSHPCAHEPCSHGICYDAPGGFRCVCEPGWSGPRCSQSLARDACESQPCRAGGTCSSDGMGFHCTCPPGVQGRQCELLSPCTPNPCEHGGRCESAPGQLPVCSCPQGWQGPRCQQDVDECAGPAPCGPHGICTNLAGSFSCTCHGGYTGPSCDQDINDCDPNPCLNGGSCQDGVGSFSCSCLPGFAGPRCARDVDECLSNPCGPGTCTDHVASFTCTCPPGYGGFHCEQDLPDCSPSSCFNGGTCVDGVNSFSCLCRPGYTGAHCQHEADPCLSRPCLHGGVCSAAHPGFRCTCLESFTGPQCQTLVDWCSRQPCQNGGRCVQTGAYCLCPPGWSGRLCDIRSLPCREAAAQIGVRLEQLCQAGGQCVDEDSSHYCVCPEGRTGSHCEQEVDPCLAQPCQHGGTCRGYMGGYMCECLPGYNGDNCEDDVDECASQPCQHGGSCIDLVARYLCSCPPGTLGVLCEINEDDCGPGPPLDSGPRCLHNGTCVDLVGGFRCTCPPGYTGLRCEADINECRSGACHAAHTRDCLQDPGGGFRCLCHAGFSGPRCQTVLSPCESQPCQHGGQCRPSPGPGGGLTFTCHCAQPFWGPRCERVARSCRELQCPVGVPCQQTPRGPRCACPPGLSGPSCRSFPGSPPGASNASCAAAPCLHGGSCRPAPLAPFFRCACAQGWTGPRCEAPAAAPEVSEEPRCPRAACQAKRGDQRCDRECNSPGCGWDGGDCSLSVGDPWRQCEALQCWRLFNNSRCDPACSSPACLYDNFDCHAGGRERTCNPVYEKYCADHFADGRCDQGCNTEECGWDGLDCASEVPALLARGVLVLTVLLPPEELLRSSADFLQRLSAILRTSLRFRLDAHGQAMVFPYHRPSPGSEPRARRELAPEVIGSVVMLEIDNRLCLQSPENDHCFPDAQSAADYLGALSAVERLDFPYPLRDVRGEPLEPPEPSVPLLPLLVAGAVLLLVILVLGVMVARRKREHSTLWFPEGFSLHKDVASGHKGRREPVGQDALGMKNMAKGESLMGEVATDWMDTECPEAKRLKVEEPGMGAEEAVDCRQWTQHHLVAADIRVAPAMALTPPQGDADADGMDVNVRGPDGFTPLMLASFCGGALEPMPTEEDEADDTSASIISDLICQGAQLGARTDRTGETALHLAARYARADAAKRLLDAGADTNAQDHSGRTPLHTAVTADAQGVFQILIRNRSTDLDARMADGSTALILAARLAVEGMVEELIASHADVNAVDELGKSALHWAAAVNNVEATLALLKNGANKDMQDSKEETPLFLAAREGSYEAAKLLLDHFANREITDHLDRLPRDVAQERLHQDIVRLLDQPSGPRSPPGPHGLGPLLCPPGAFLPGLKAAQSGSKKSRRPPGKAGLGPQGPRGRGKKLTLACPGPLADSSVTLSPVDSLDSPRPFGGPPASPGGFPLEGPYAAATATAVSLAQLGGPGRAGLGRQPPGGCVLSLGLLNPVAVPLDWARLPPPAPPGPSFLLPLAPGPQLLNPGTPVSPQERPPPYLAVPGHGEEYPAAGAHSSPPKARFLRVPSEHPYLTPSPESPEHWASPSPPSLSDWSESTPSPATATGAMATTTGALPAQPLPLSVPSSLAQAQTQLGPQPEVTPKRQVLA
Neurogenic locus notch homolog protein 2 (Homo sapiens), sequence (Q04721 whole entry, looked up, canonical isoform): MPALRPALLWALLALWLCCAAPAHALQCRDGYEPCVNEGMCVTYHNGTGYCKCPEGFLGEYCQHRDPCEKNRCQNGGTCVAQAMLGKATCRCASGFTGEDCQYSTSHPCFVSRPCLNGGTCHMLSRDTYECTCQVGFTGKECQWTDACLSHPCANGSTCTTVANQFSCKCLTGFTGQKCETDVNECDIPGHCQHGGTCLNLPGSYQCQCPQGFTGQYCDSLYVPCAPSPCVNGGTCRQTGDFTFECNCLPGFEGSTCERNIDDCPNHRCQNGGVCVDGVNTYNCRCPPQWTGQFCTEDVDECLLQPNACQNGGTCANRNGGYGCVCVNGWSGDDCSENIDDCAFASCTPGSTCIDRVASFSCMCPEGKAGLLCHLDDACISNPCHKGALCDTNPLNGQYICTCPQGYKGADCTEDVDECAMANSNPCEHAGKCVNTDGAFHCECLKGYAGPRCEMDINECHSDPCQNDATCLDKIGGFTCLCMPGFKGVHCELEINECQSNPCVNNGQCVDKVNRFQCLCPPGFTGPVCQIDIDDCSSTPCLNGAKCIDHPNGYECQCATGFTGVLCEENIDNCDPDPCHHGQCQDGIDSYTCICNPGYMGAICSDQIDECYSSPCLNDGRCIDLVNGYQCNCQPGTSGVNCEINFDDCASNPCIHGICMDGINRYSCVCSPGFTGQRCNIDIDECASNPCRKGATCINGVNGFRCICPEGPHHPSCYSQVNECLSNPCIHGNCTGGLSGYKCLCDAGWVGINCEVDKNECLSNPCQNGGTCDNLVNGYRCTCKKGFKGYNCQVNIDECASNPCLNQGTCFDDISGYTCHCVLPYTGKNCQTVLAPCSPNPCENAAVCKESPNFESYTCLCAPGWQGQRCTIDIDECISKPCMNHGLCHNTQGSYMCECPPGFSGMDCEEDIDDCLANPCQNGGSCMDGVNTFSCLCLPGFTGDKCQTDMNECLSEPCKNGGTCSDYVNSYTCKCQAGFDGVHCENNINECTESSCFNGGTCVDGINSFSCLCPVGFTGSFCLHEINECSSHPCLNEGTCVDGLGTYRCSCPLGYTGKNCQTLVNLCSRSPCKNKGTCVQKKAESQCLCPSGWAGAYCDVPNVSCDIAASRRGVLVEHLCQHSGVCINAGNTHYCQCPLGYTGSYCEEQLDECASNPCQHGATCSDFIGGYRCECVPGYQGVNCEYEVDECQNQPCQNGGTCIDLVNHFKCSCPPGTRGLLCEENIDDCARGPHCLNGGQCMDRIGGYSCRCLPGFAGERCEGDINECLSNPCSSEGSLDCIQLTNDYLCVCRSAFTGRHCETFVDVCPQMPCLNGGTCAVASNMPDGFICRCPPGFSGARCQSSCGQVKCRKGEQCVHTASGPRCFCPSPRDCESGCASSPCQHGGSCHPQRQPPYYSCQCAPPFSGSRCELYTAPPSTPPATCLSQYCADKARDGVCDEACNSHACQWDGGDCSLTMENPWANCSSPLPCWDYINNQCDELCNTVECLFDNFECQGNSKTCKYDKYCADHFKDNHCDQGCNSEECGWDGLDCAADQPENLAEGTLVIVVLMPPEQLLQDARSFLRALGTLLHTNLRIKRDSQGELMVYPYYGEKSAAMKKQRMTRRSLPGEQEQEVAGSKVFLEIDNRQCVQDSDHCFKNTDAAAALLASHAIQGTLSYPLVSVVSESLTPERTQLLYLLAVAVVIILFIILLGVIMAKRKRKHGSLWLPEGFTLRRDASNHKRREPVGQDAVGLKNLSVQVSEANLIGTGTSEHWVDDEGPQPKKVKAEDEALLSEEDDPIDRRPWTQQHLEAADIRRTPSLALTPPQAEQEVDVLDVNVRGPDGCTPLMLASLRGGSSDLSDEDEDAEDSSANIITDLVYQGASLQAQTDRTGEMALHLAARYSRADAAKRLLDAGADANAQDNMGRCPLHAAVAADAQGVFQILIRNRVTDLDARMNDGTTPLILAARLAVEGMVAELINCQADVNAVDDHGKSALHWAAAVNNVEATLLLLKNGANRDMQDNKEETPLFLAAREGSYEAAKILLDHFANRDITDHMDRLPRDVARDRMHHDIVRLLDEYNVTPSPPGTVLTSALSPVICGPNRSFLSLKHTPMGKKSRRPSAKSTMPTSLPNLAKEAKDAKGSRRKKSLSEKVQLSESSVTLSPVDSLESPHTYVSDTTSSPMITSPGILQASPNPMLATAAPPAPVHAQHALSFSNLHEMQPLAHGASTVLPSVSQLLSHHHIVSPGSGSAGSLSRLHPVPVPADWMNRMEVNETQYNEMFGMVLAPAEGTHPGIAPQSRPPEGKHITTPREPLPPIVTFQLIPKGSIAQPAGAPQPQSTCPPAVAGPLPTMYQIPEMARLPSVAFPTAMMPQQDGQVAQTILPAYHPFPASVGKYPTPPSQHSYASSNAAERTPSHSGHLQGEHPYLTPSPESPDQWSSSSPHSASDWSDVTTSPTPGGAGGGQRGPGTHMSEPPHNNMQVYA

As for `CCOC(=O)C[C@H]1[C@H](OC(=O)c2cc3ccccc3oc2=O)[C@@H](NC(=O)CC(C)C)c2cc(OCCCO)ccc2N1C(=O)c1ccccc1`, the composite z-score in [1] was -0.26; in test [2], 0.478; in [3] it was -0.0327; in [4], 0.667; in [5] it was 0.3; in test [6], -0.0698. Also, the composite z-score in [7] is 0.397; in test [9] it was 0.128; in test [10] it was 0.0373; in test [11], 0.983; in test [15], 1.52; in test [17] it was -0.0661. Further, the composite z-score in [18] was 0.805; in test [19], 0.606; in test [20], -0.0828. Also, the z-score is -0.332 (inactive) in test [8]; -0.789 (inactive) in test [12]; -0.769 (inactive) in test [13]; -0.193 (inactive) in [14]; 2.64 (inactive) in [16].
With `COCCOC(=O)N1C(=O)[C@@]2(c3ccccc31)[C@H](c1ccc(OCCO)cc1)N1[C@H](c3ccccc3)[C@H](c3ccccc3)OC(=O)[C@H]1[C@@H]2C(=O)N1CCc2cc(OC)c(OC)cc2C1`, the composite z-score in [1] was -0.128; in test [2], 0.974; in [3] it was 0.123; in [4], 1.15; in [5], 1.33; in [6], 1.29. The composite z-score came out at 1.28 in test [7]; 0.799 in test [9]; 0.176 in test [10]; 1.53 in test [11]; 3.09 in [15]; 0.284 in test [17]. Moreover, the composite z-score in test [18] amounted to 1.12; in test [19] it was 1.14; in test [20], 0.246. For the same molecule, the z-score in test [8] was -1.82 (inactive); in [12], 1.93 (inactive); in [13], 0.856 (inactive); in test [14], 4.71 (inactive); in test [16] it was 0.0474 (inactive).
As for `[N-]=[N+]=Nc1ccccc1C[C@]1(C(=O)NCc2ccccc2)N=C(c2ccc(OCCCO)cc2)O[C@H]1c1ccccc1N=[N+]=[N-]`, the composite z-score in [1] is -0.0447; in test [2], 0.288; in test [3], 0.189; in test [4] it was 0.218; in test [5] it was 1.49; in test [6] it was 1.6. Further, the composite z-score in test [7] was 1.06; in test [9], 0.726; in test [10] it was -0.0672; in [11] it was 1.52; in test [15] it was 2.53; in test [17], 0.292. Also, the composite z-score was 0.358 in test [18], 1.04 in test [19] and -0.067 in test [20]. The z-score in [8] was -0.899 (inactive); in test [12] it was 0.422 (inactive); in [13] it was 1.63 (inactive); in test [14], 4.87 (inactive); in [16] it was 0.362 (inactive).
As to `CCC(CC)C(O)C1C=CC2C(=O)N(c3ccccc3)C(=O)C2N1Nc1ccccc1` (stereo not given), the composite z-score in test [1] is 0.525; in test [2] it was 0.814; in [3], 0.21; in test [4] it was 0.974; in test [5], 1.62; in test [6], 1.94. The composite z-score is 1.27 in test [7]; 1.42 in test [9]; -0.216 in test [10]; 1.49 in test [11]; 3.53 in test [15]; 0.503 in test [17]. Moreover, the figures for the composite z-score in [18], in test [19] and in [20] were 0.403, 1.07 and 0.228, respectively. Further, the z-score in [8] was -1.31 (inactive); in test [12] it was 0.296 (inactive); in test [13], -0.914 (inactive); in test [14] it was 0.204 (inactive); in test [16], 0.272 (inactive).
Regarding `N#Cc1ccc(C(O)C2C=CC3C(=O)N(c4ccccc4)C(=O)C3N2Nc2ccccc2F)cc1` (stereo not given), the composite z-score in test [1] is -0.367; in [2], 0.362; in [3] it was 0.315; in test [4], 0.936; in [5], 1.37; in test [6], 1.24. In addition, the composite z-score in [7] was -0.0077; in test [9], 0.716; in test [10], -0.0994; in [11], 0.713; in [15], 2.93; in test [17], -0.113. In addition, the results for the composite z-score in test [18], in test [19] and in [20] were 0.339, 0.972 and 0.0262, respectively. Moreover, the z-score is 0.372 (inactive) in [8]; -0.413 (inactive) in test [12]; 0.135 (inactive) in test [13]; -0.851 (inactive) in test [14]; 0.246 (inactive) in test [16].
